Bioassay records: PubChem BioAssay, several laboratories
Only some compounds are listed: those with a hit (about 3.4% of all), similar ones and a draw of the others.
m-calpain inh = inhibitors of pig calpain II, primary screen, biochemical, fluorogenic peptide substrate, 1536-well. inhibition, % at 16 µM. hit rate 0.37% among 220,000. purified calpain II, 30 min;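 active = inhibition above about 50%, limit read from the data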
Mcl1-Noxa inh = Mcl-1/Noxa binding inhibitors, primary screen, biochemical, TR-FRET, 1536-well; AID 1022, 2008; inhibition, % at 21.7 µM; TR-FRET Mcl-1/Noxa peptide binding, 2 h; hit rate 1.5% among 220,000; Induced myeloid leukemia cell differentiation protein Mcl-1 (Homo sapiens), Q07820;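 active = compounds that cut the protein-peptide binding signal by more than 50% relative to plate controls in a single-dose test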;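 note: His-tagged Mcl-1 with rhodamine Noxa BH3 peptide and terbium anti-His antibody; 0% = Mcl-1 plus Noxa peptide wells and 100% = peptide-only wells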
Target sequence (Q07820 whole entry, looked up): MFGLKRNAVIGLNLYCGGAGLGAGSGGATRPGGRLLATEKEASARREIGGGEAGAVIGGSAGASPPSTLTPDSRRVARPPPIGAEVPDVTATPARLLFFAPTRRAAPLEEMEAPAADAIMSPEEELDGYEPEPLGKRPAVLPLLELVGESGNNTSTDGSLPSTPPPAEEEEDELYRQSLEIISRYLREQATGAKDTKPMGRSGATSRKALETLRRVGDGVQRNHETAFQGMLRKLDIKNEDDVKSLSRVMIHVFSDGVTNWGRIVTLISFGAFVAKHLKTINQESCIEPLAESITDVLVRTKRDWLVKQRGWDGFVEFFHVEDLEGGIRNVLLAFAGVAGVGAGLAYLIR
p47phox inh = p47phox/p22phox peptide binding inhibitors, primary screen, biochemical, uHTS, NADPH oxidase regulatory subunit; Neutrophil cytosol factor 1 (Homo sapiens), P14598; AID 1274, 2008; hit rate 0.53% among 220,000; fluorescence polarization, 2 h; inhibition, % at 24.7 µM;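 active = inhibition above about 30%, limit read from the data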;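 note: 0% = p47phox with labelled peptide and 100% = labelled peptide alone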
14-3-3 Bad inh = inhibitors of 14-3-3 zeta/Bad binding, primary screen, biochemical, TR-FRET, bovine 14-3-3 zeta | 14-3-3 protein zeta/delta (Bos taurus), P63103 | TR-FRET 14-3-3zeta/Dy647-pBad peptide displacement, 1 h | inhibition, % at 21.7 µM | hit rate 0.71% among 220,000 | AID 781, 2007;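 active = inhibition above about 70%, limit read from the data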;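 note: 0% = full 14-3-3 plus peptide FRET controls and 100% = background without 14-3-3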
Target sequence (P63103 whole entry, looked up): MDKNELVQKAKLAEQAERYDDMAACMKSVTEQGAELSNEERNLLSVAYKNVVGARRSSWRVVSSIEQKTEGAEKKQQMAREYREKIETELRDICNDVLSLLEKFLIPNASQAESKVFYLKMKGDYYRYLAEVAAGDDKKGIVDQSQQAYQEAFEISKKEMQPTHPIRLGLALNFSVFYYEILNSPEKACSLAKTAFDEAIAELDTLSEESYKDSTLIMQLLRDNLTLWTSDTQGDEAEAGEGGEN
Mcl1 Bid PPI = Mcl-1/Bid binding inhibitors, primary screen, biochemical, TR-FRET, 1536-well. AID 1021, 2008. inhibition, % at 21.7 µM. TR-FRET Mcl-1/Bid-Dy647 peptide binding. hit rate 0.97% among 220,000. Induced myeloid leukemia cell differentiation protein Mcl-1 (Homo sapiens), Q07820;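 active = compounds that cut the binding signal by more than half at the single screening dose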;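 note: His-tagged Mcl-1 with europium anti-His antibody binding Bid BH3 peptide; 0% = Mcl-1 plus peptide wells and 100% = peptide-only wells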
Mcl-1 Bim block = inhibitors of Bim peptide binding to Mcl-1, primary screen, biochemical, bead-based flow cytometry, multiplex; Induced myeloid leukemia cell differentiation protein Mcl-1 (Homo sapiens), Q07820; Bim peptide-Mcl-1 binding; inhibition, % at 10 µM; hit rate 0.1% among 190,000; in the data active = inhibition above about 40%;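 note: 0% = no compound tracer wells and 100% = peptide blocker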
* hit, by the source's call; i = inactive; · = not tested or not shown.

SMILES	m-calpain inh	Mcl1-Noxa inh	p47phox inh	14-3-3 Bad inh	Mcl1 Bid PPI	Mcl-1 Bim block
Cc1nc2c(c(=O)n1CCC1=CCCCC1)c1nc3ccccc3nc1n2/N=C/c1ccccc1	-104	17	-99	-3	-11	0
COc1ccc(NS(=O)(=O)c2cccc(C(=O)N/N=C/c3ccc4c(c3)OCCO4)c2)cc1	-32	32	31*	7	65*	-1
COc1ccc([N+](=O)[O-])cc1NC(=O)c1cn(-c2ccc(Cl)cc2)c(=O)c2ccccc12	-55	-11	-10	-16	-8	-6
O=C(COC(=O)CNC(=O)c1sc2ccccc2c1Cl)Nc1cc(Cl)cc(Cl)c1	30	-10	-46	-18	-34	-2
Nc1nc2n(n1)C(c1ccco1)CC(c1ccc(F)cc1)N2 (stereo unspecified)	12	23	2	-1	-17	-1
Cc1ccccc1-n1c(SC/C(O)=C(\C#N)c2nc3ccccc3[nH]2)nnc1-c1ccncc1	-96	19	-104	-3	-46	-1
O=C(O)CSc1nnc(-c2cccc(S(=O)(=O)N3CCOCC3)c2)n1-c1cccc(Cl)c1	1	10	-5	8	-8	·
N#C/C(=C\c1ccc(/C=C(/C#N)c2nn(CCO)c(N)c2C#N)cc1)c1nn(CCO)c(N)c1C#N	24	58*	-26	11	62*	0
CCc1c(C)nc2ncnn2c1NCCc1ccc(Cl)cc1	-6	-5	-2	-8	-17	3
CC(Oc1ccc2ccc(=O)oc2c1)C(=O)c1ccccc1 (stereo unspecified)	9	-4	2	33	52*	-6
c1ccc(Nc2ccccn2)cc1	13	13	-12	2	7	0
Cc1cc(Nc2ccccc2C(=O)O)n(-c2ccc([N+](=O)[O-])cc2)n1	22	18	-11	-4	-10	·
O=C(COc1ccc2oc(-c3ccco3)cc(=O)c2c1)N1CCCCC1	i	5	-6	2	-8	-2
COc1ccc(N2CCC(CNC(=O)Nc3ccc(Cl)cc3)C2)cc1 (stereo unspecified)	-24	76*	-5	-3	-55	2
CS/C(=C/[N+](=O)[O-])Nc1cccc2c1C(C)CC2(C)C (stereo unspecified)	6	14	-1	-13	-5	-1
Cc1ccc(Cl)cc1NC(=S)NN	-4	9	-7	-5	-40	·
Cc1c(O)c2c(=O)n(-c3ccccc3)c(-c3ccccc3)cc2oc1=O	-16	-3	-7	-6	-45	-29
Cc1nc(C)c(C(=O)Nc2ncc([N+](=O)[O-])s2)o1	-19	69*	-7	22	-22	0
CN(CC(=O)OCC(=O)NCc1ccccc1)S(=O)(=O)c1ccc(Cl)cc1	3	20	-8	0	-2	0
CC(C)Cn1c(-c2csc3c2CCCC3)n[nH]c1=S	50*	15	3	-6	-42	-3
Cc1ccc(Nc2nc(-c3cccnc3)nc3ccccc23)cc1	8	42	-42	-3	11	·
O=c1[nH][nH]c2cc(=O)n(-c3ccc(Cl)cc3)nc12	-36	-6	6	92*	-100	2
COc1ccc(Oc2cnn(-c3ccccc3)c(=O)c2Br)cc1	14	-7	1	-1	0	0
Cc1nc2scc(-c3ccccc3)c2c(=O)n1N=C1C=CC(=O)C=C1	-80	63*	12	-14	-8	1
Cc1cc(C)c2nc(-c3ccccn3)cc(C(=O)Nc3ccc(S(=O)(=O)Nc4onc(C)c4C)cc3)c2c1	44	79*	-16	15	-7	4
SMILES	m-calpain inh	Mcl1-Noxa inh	p47phox inh	14-3-3 Bad inh	Mcl1 Bid PPI	Mcl-1 Bim block
COc1ccc2nc(SCC(=O)NC(C)C)[nH]c2c1	3	1	-4	80*	0	0
CC(C)N(C(=O)c1sc2cc([N+](=O)[O-])ccc2c1Cl)C(C)C	48	8	-4	-8	97*	-2
Cc1ccc(-n2c(C)cc(C3N=C(N)Nc4nc5ccccc5n43)c2C)c(C)c1 (stereo unspecified)	-364	-12	30*	25	-35	-2
CC(=O)Nc1ccc(S(=O)(=O)NC2(C(F)(F)F)C(=O)Nc3c2c(=O)n(C)c(=O)n3C)cc1 (stereo unspecified)	-18	52*	-9	9	-129	0
CCOC(=O)C1CCN(Cc2ccc(C(=O)OC)cc2)CC1	-33	39	-15	49	42	1
CCCN1C(=O)/C(=C\C=C2/Sc3ccccc3N2CC)SC1=S	7	-9	77*	-16	-26	3
COc1cccc(/C=C/C(=O)c2ccc(NC3=NCCCS3)cc2)c1	-23	57*	-18	3	9	-25
CCOc1ccccc1CNC(=O)c1c([N+](=O)[O-])c(C)nn1C	-2	15	-1	10	-18	-2
COc1cc(NC(=O)C2CCN(S(=O)(=O)c3cccc4nonc34)CC2)cc(OC)c1	-20	10	-9	-11	81*	3
CCOc1ccc(C(=O)NCCc2ccc3c(c2)OCCO3)cc1	13	-8	0	-5	-1	-2
O=C(NNC(=O)c1ccncc1)c1ccncc1	-16	-4	-13	-2	-34	-3
CC1(N(O)C=C2C=CC(=O)C=C2)CCCCC1=O (stereo unspecified)	8	-15	15	-5	-8	·
Cc1c(Cl)cccc1NS(=O)(=O)c1ccc2c(c1)C1C=CCC1C(c1ccc(C(=O)O)cc1)N2 (stereo unspecified)	45	103*	6	91*	100*	2
Oc1ccc(/C=N/n2cc(-c3ccccc3)[nH]c2=S)cc1	-9	73*	7	-6	-41	-9
O=C(O)c1ccccc1/C=N/NC(=O)c1cc(-c2ccco2)nc2ccccc12	-294	99*	-15	70	27	·
Cc1ccccc1/C=N\NC(=O)c1ccccc1-n1cccc1	-5	8	-6	-8	-27	0
